Results on 92 compounds are retold here after PubChem BioAssay AID624352 (Sanford-Burnham Center for Chemical Genomics, 2012).

About 2,600 (0.72%) of roughly 360,000 compounds were called active. For the sample, actives were picked, then their nearest neighbours and some compounds at random. Values without a mark were called inactive.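 The calls were made as follows: active = inhibition of the luminescence signal of 40% or more relative to plate controls, in a single-dose primary screen at 18.75 µM; inactive = the rest.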

This assay is described as follows: blockers of HIF-2a driven luciferase – luminescence, 786-0 RCC cells, primary screen (AID 624352). The conditions noted are these: 786-0 RCC cells HIF-2a reporter, overnight, at 18.8 µM, stronger effect = higher value.
The term inhibition denotes the relative decrease from the control value, in per cent. Consider `O=C(CCCN1C(=O)/C(=C/c2ccco2)SC1=S)Nc1ccccc1`, for which the inhibition is 45.3% (active).
To `Cc1ccc(C)c(NC(=O)CN(C)C(=O)c2ccc3ncsc3c2)c1` belongs 5.94%; to `COCC(C)n1c(SCC(=O)NC2CCCCC2C)nc2ccccc2c1=O` (configuration not stated), 15%.
For `CCN(CC)S(=O)(=O)c1cccc(-c2n[nH]c(=S)n2/N=C/c2ccc(C(=O)OC)cc2)c1` the value was 20.2%; for `CCC(=O)Nc1ccc(C(=O)CSc2nnc(CNc3ccc(Cl)cc3)o2)cc1OC`, 14.6%; for `C/C(=N\NS(=O)(=O)c1ccc(Cl)cc1)c1ccc(NC(=O)c2ccco2)cc1`, -80.3%.
For the compound `c1ccc2cc(CCCc3cc4ccccc4cn3)ncc2c1`, the inhibition was -39.5%.
Turning to `O=C(Nc1ccccc1Cl)/C(Cl)=C(\Cl)S(=O)c1ccccc1` (configuration not stated), the inhibition was 95.4% (active).
For `CCCc1[nH]nc2c1C(C1CC=CCC1)C(C#N)=C(N)O2` (configuration not stated) the value was 52.3% (active); for `CC(=O)Nc1ccc(NC(=O)CC2CCCC2)cc1`, -38.5%.
To `OC(c1ccccc1)c1nccn1Cc1ccccc1` (configuration not stated) belongs 6.44%; to `CN(C)S(=O)(=O)c1ccc(Oc2ccc(S(=O)(=O)N(C)C)cc2)cc1`, 0.813%.
To `CCN1CCCC1CNC(=O)c1ccc2c(c1)NC(=O)/C(=C\c1ccccc1F)S2` (configuration not stated) belongs -13.2%; to `CCN1CCN(CCNC(=O)c2ccc3c(c2)NC(=O)/C(=C\c2cccc(Cl)c2)S3)CC1`, 90.6% (active).
`COc1ccc(-c2onc3ccc(C(C)=O)cc23)cc1`: the inhibition is -105%.
To `CN1c2ccc(C=O)c3c(C=O)ccc(c23)N(C)C1(C)C` belongs 25.6%.
To `CC1(C)CC2CC(C)(CN2c2ncnc3ccc(Br)cc23)C1` (configuration not stated) belongs 31.5%.
On to `O=C(NCc1cccs1)c1ccc(CS(=O)Cc2ccccc2Cl)o1` (configuration not stated), for which the inhibition was -0.00949%.
For `Fc1ccc2nc(-c3ccccc3)nc(SCc3nnc(-c4ccccc4)o3)c2c1` the value was 23.8%; for `O=C(CS(=O)(=O)Cc1ccccc1)Nc1cccnc1`, -1.93%.
To `Cc1ccc(N(Cc2cc(=O)[nH]c3ccccc23)C(=O)CCl)cc1` belongs 45.7% (active).
For `CCOc1ccc(S(=O)(=O)N2CCC(C(=O)NCc3ccccn3)CC2)cc1Cl` the value was 19.5%; for `Cc1ccc(OCC(=O)NC(C)c2ccccc2)c([N+](=O)[O-])n1` (configuration not stated), 17.9%; for `COc1ccc(NC(=O)COC(=O)CNC(=O)C2CCCCC2)cc1`, 12.4%.
Regarding `COc1ccc(-c2nc3ccc(Br)cn3c2Cc2ccc(C)cc2)cc1OC`, the inhibition is -137%.
As to `COc1ccc(C2/C=C\CN(CC(C)C)CC(=O)N2Cc2ccc(F)cc2)cc1` (configuration not stated), the inhibition is 4.31%.
To `O=C1CCC(CCC(=O)N2CCCC(C(=O)c3ccc(Cl)cc3)C2)=NN1` (configuration not stated) belongs -12.6%; to `COc1ccc(Nc2ncnc3ccc(Br)cc23)c(OC)c1`, 75.3% (active); to `COC(=O)c1c(NC(=O)CCCC(=O)O)sc2c1CCCCC2`, 50.8% (active).
To `CCC/C(O)=C1\C(=O)CC(C)(C)CC1=Nc1ccccc1OC` belongs 10%; to `C#CCNc1nc(C(C)C)nc2c1nnn2Cc1ccccc1F`, 4.59%; to `Cc1ccc(CN(C(=O)c2sc3ccccc3c2Cl)C2CCS(=O)(=O)C2)cc1` (configuration not stated), 32%.
For `Cc1ccc(CC(=O)N(C)CC(=O)N(CC(C)C)c2c(N)n(CC(C)C)c(=O)[nH]c2=O)cc1C` the value was 10.3%; for `CCNC(=O)C1(C)CCCN(C(=O)c2ccc3ccccc3n2)C1` (configuration not stated), 3.52%.
Turning to `CCC1Oc2ccccc2N(CC(=O)NCCCN2CCN(CC)CC2)C1=O` (configuration not stated), the inhibition is 4.83%.
For `Cc1cccc(NC(=O)C2CCCN(C(=O)NCc3ccccc3)C2)c1C` (configuration not stated) the value was 0.73%; for `CN(C(=O)c1cccc(NC(=O)Cc2cccc(NC(=O)C3CCCN(C(=O)C4CC4)C3)c2)c1)C1CCC1` (configuration not stated), 11.8%; for `CCOc1ccc(NCCC(=O)c2ccc3c(c2)OCO3)cc1`, -129%.
For `CCN(CC(=O)Nc1c(F)cccc1F)C(=O)c1ccc(-c2ccc(C(C)=O)cc2)o1` the value was -53.4%.
To `CC(=O)OCC1(O)CC23CCC4c5ccoc5CCC4(C)C2CCC1C3` (configuration not stated) belongs 7.41%; to `COC(=O)c1ccc(OC(=O)c2cnccn2)cc1`, 17.4%; to `Cc1cc(Cl)c(S(=O)(=O)Nc2ccc3c(c2)OCCO3)cc1OCC(N)=O`, 43.7% (active).
Consider `O=C(NCCC(=O)N1O[C@@H]2C=C[C@H]1C2)OCC1c2ccccc2-c2ccccc21`, for which the inhibition is 3.4%.
Consider `Cc1cc(O)ccc1-c1cc(C(=O)NCc2cc(C(F)(F)F)cc(C(F)(F)F)c2)[nH]n1`, for which the inhibition is 15.8%.
For `CCC(C)Cn1c(O)cc2nn(-c3nc4ccccc4s3)c(=O)c-2c1C` (configuration not stated) the value was 80.9% (active); for `O=C(Cc1ccc(Cl)cc1)NCc1nc(-c2ccccc2)no1`, 8.68%.
To `COc1ccc(OC)c(-c2c(=O)n(OCc3ccccc3Br)c3ccccc3[n+]2[O-])c1` belongs 23.8%; to `CC(C)[C@H](NC(=O)c1ccccc1F)C(=O)Nc1cccc(S(=O)(=O)N2CCOCC2)c1`, 6.68%; to `Brc1ccc(CN2CC[C@H]3C=CCc4cccc(c43)C2)cc1`, 11.8%.
For `CC1(C)OC(=O)C2=C(C[C@@H](C3CCCC3)O[C@@H]2c2ccc(Cl)cc2)O1` the value was 8.87%.
Consider `Cc1ccc2nc(-c3ccc(Br)cc3)cn2c1`, for which the inhibition was 40.6% (active).
As to `COc1ccc(-c2oc3ncnc(NCCCO)c3c2-c2ccc(OC)cc2)cc1`, the inhibition is 40.9% (active).
Regarding `Cc1cccc(C(=O)Nc2ccc(CC(=O)O)cc2)c1`, the inhibition was 60.9% (active).
`CCOC(=O)N1CCC(=NNC(N)=O)CC1`: the inhibition was 9.05%.
In the case of `CC(C)(C)CC(=O)Nc1nc(C(N)Cc2ccc(C(F)(F)F)cc2)cs1` (configuration not stated), the inhibition was 11.1%.
To `C/C(N)=C(/C#N)C(=O)COC(=O)C1CCN(C(=O)c2ccc(Cl)cc2)CC1` belongs 8.64%.
To `CCn1c(/C=C/c2ccc([N+](=O)[O-])o2)nc2ccccc2c1=O` belongs 56.6% (active).
For `CCOC(=O)C1(Cc2ccccc2C)CCCN(C(=O)c2ccc(COC)o2)C1` (configuration not stated) the value was -190%.
`Cc1sc(NC(=S)NC(=O)c2cccs2)nc1-c1ccc(CC(C)C)cc1`: the inhibition is -5.06%.
To `COc1ccc(C2=NO[C@@H]3C(=O)N(Cc4ccccc4)C(=O)[C@H]23)cc1OC` belongs 16.2%; to `Cc1ccc(CS(=O)(=O)c2ncc(Cl)c(C(=O)Nc3nnc(C)s3)n2)cc1`, 94.4% (active); to `Cc1ccc(NC(=O)CCN2C(=O)c3ccccc3C2=O)cc1C`, -6.43%.
To `O=C1C=C(c2ccc(Cl)cc2)C(=O)N1Nc1ccccc1` belongs 64.8% (active); to `COc1ccc(S(=O)(=O)N2C[C@H]3CON(C)[C@H]3C[C@H]2c2cccc(Br)c2)cc1`, 6%.
For `Cc1cc(C)n(C(=O)CCNC(=O)c2ccccc2Cl)n1` the value was 5.47%.
For the compound `OCCN1CCN(CCO)C1=S`, the inhibition was 9.5%.
For `C=C(C)C(=O)O[C@H]1C/C(C)=C\C(=O)/C=C(\C)[C@H](O)[C@@H]2OC(=O)C(=C)[C@@H]21` the value was 92.8% (active).
For `Cc1n[nH]c(C)c1S(=O)(=O)N1CCCC(C(=O)Nc2ccc(Br)cc2)C1` (configuration not stated) the value was 10.9%; for `Cc1ccc(CS(=O)(=O)CCC(=O)NC2CC2)cc1`, 11.4%; for `Cc1ccc(-c2noc(-c3ccccc3C(=O)NCC3CCCO3)n2)cc1` (configuration not stated), -126%.
`CSc1ccccc1NC(=O)Cc1ccc(Br)cc1`: the inhibition was -11.3%.
On to `O=C1CCC(C(=O)OCC(=O)Nc2ccc(OC(F)F)cc2)=NN1`, for which the inhibition was -7.05%.
As to `CCc1ccccc1N(CC(=O)NCCSCc1ccco1)S(C)(=O)=O`, the inhibition is 11.4%.
To `Cc1ccc(OCCCC(=O)Nc2ccc3c(c2)OCCO3)cc1` belongs 1.79%; to `C=CCn1c(C)cc(C2=NNC(=NCC)SC2)c1C`, 92.7% (active); to `Cc1cccc(NS(=O)(=O)c2ccc(C)c(C(=O)NCc3cccnc3)c2)c1`, 9.9%.
`Cc1ccc(OCC(=O)c2cc(C)n(Cc3ccco3)c2C)c([N+](=O)[O-])n1`: the inhibition was 48.1% (active).
For `CC(=O)Nc1ccc(C(=O)CSc2nnc(Cc3ccccc3)o2)cc1` the value was -43.3%; for `CCN(C(=O)CSc1nnnn1-c1ccccc1OC)C1CCS(=O)(=O)C1` (configuration not stated), -1.01%; for `COc1ccc2c(C)c(CCC(=O)NC3CC3)c(=O)oc2c1C`, -156%.
In the case of `O=[N+]([O-])c1ccc(C=Nc2ccc(Cl)cc2Cl)s1`, the inhibition was -3.51%.
For `Cc1cccc(C)c1NC(=O)CNC(=O)c1c(C)nn(-c2ccccc2)c1C` the value was 0.612%.
As for `CC1(C(=O)O)CCN1C(=O)/C=C/c1ccccc1` (configuration not stated), the inhibition is 3.94%.
For `Cc1nn(-c2ccccc2)c(=O)c2noc(C)c12` the value was 3.29%; for `CCOC(=O)c1c(C)oc(C)c(C(=O)OCC)c1=O`, 0.843%; for `O=C(Nc1ccc2c(c1)OCO2)C1CC1(Cl)Cl` (configuration not stated), -154%.
To `CN(C(=O)CN1C(=O)/C(=C/c2ccc(Cl)cc2)SC1=S)C1CCS(=O)(=O)C1` (configuration not stated) belongs -14%; to `Cc1ccccc1C(CC(=O)c1cccs1)C(C#N)C#N` (configuration not stated), 59.7% (active).
To `COc1ccc(C(=O)COC(=O)CN2C(=O)C3CC=CCC3C2=O)c(OC)c1` (configuration not stated) belongs -7.43%; to `O=C(O)CC(SCC(=O)Nc1ccc(Br)cc1)C(=O)O` (configuration not stated), 2.54%.
Consider `S=C(NC1CCCCC1)NN1CCOCC1`, for which the inhibition is 12.3%.
To `CC(=O)Nc1c(-c2ccc(C)cc2)nc2ccc(Cl)cn12` belongs 4.44%.
